# Laboratory results published in PubChem BioAssay AID1347076 (National Center for Advancing Translational Sciences (NCATS), 2019).
# The campaign covered roughly 400,000 compounds. About 13,000 (3.2%) were called active. Not shown: some 18% with an inconclusive outcome. Shown is part of a subset that was picked to be rich in actives. Unmarked numbers belong to inactive results. The call rests on the fitted dose curve; in most records, active means well fitted cell-killing curve with a large enough effect; inconclusive means small, poorly fitted or top-dose-only effect, or effect the other way; inactive means flat fitted curve, though single readings scatter.
# Assay: qHTS assay for MDR1-selective chemotherapeutics: Primary screen using the drug-selected MDR subline cells KB-V1; further: nearly all actives have a fitted effect of over 60% in size
# Details: KB-V1 MDR cells viability, CellTiter-Glo, 72 h; series mostly up to 46.1 µM; activity change, negative = cytotoxicity: at the top concentration
# Summary of the method: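 qHTS viability screen in drug-selected KB-V1 MDR cells: 72 h compound treatment at 37 degrees C, ATP luminescence end point.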
# On the % scale 0 is the no-effect control and ±100 the full control effect; potency means the concentration at half of the fitted maximal effect.
Compound,"activity change, negative = cytotoxicity",Potency
CCOC(=O)C1(CCOc2ccccc2)CCN(Cc2cc(OC)c(O)cc2Cl)CC1,-24.4%,
COCCNC(=O)C1(C)CCCN(Cc2cccc(F)c2)C1 (stereo not drawn),5.35%,
O=C(Nn1cnc2ccccc2c1=O)c1ccccc1,-7.07%,
Nc1[nH]c(C(=O)c2ccccc2)c(-c2ccc(Br)cc2)c1C(=O)NC1CC1,-35%,
Cc1ccc2c(CN3CCN(S(=O)(=O)c4ccccc4C(F)(F)F)CC3)cc(=O)oc2c1,-4.4%,
CCOC(=O)c1ccc2[nH]c3c(c2c1)CCCC3NC=O (stereo not drawn),-6.76%,
O=C(NCc1nnnn1-c1ccc(Cl)cc1)c1ccc([N+](=O)[O-])o1,-15.6%,
CCOC1=C2[C@H]([C@H]3C(=O)N(c4ccccc4)C(=O)[C@H]3C1)[C@@H](c1ccccc1)N(S(=O)(=O)c1ccc(C)cc1)[C@H]2c1ccccc1,9.91%,
Cn1ncc(Br)c1C(=O)NCc1cccs1,-7.92%,
COCCNc1nc(N)c([N+](=O)[O-])c(N2CCCCCC2)n1,-0.779%,
COc1cc(-c2noc(C3CCCN(S(=O)(=O)c4cccc(Cl)c4)C3)n2)cc(OC)c1OC (stereo not drawn),-13.3%,
CCS(=O)(=O)N1CCc2cc(C(=O)NCc3ccc(OC)cc3)ccc21,3.83%,
COc1ccc([N+](=O)[O-])cc1NC(=O)CCc1ccccc1,-17.9%,
CN(Cc1ccc(C(F)(F)F)cc1)C(=O)[C@H]1O[C@@H](n2cnc3c(N)ncnc32)[C@H](O)[C@@H]1O,-2.71%,
Cc1cccc(S(=O)(=O)N(C)C[C@H]2OCc3cnnn3CCCC(=O)N([C@@H](C)CO)C[C@H]2C)c1,6.43%,
CC(C)CNS(=O)(=O)c1ccc(CCC(=O)NCc2ccc(Cl)cc2)cc1,-5.32%,
O=S(=O)(c1cccs1)N1CCN(Cc2ccccc2)CC1,,16.4 µM (active)
COCCNC(=O)c1ccc(Cn2c(SCC(=O)NCC3CCCO3)nc3ccc(Br)cc3c2=O)cc1 (stereo not drawn),19.5%,
Cc1cccc2cc(CN(C(=O)c3cccs3)c3ccccc3)c(=O)[nH]c12,,23.1 µM (active)
COc1ccc(NC(=O)C[C@H]2C(=O)N(CCc3ccccc3)C[C@@H]2C)cc1,-28.9%,
CN(c1ccccc1)S(=O)(=O)c1cc(C(=O)Nc2nc3ccccc3[nH]2)ccc1Cl,,3.66 µM (active)
CCCc1nc2c3ccccc3ccn2c1Cc1ccccc1C(F)(F)F,20.4%,
CC(=O)NCCC(=O)Nc1nc(-c2ccc3c(c2)OCCO3)cs1,13%,
Cc1ccc(CN(C)C[C@@H]2OCc3cnnn3CCCC(=O)N([C@@H](C)CO)C[C@H]2C)cc1,16.2%,

Compound,"activity change, negative = cytotoxicity",Potency
COC(=O)C1NN=C(C(=O)c2ccc(Br)cc2)C1c1cccc(Br)c1 (stereo not drawn),,23.1 µM (active)
CCOc1ccc(NC(=O)c2ccccc2NS(C)(=O)=O)cc1,-0.444%,
Nc1ccc(C(=O)N2CCN(S(=O)(=O)c3ccc(Cl)cc3)CC2)cc1[N+](=O)[O-],-19.1%,
CCOC(=O)c1c(NC(=O)CSc2cn(CCNC(=O)c3cccc(C(F)(F)F)c3)c3ccccc23)sc2c1CCC2,10.6%,
CCN(Cc1cc2cc(C)ccc2[nH]c1=O)S(=O)(=O)c1ccccc1,,3.66 µM (active)
CN(C)c1nc(Nc2ccc(Cl)c(Cl)c2)nc(N(C)C)n1,-2.76%,
CCOC(=O)N(C)c1c(CC)nc2c(OCc3ccccc3C(=O)OC)cccn12,-2.06%,
Oc1cc2c(cc1O)CN(C(=S)NCCc1ccc(Cl)cc1)CCC2,,14.6 µM (active)
CCCCNS(=O)(=O)CCNCc1ccccc1OC,-3.58%,
O=C(CSc1nnc(-c2cccnc2)n1CCc1ccccc1)NCc1ccccc1,-3.79%,
Cc1[nH]n(-c2cccc(Cl)c2)c(=O)c1/C=N/n1c(C)nc2ccccc2c1=O,,7.31 µM (active)
COc1ccccc1CNC(=O)CCn1c(=O)sc2ccccc21,-7.38%,
OCCN1CCN(c2ncnc3c2ncn3[C@H]2CN(Cc3ccco3)C[C@@H](CO)O2)CC1,-0.202%,
CC(NC(=O)c1ccccc1SCC(=O)N1CCCC1)c1ccccc1 (stereo not drawn),-20.8%,
C=CCn1c2c(c3ccccc31)CCC2,0.716%,
CSc1nc(Nc2ccc(F)cc2)cc(-c2ccccc2)n1,2.43%,
CC1(C)CN(CCc2ccccc2)C(=O)[C@H]1CC(=O)Nc1ccc(Br)cc1,-1.58%,
COc1ccc(CN2C(=O)CC(Cc3ccc(C)cc3)C2=O)cc1OC (stereo not drawn),,18.4 µM (active)
CNC(=O)c1ccsc1NC(=O)c1ccc(S(=O)(=O)N2CCc3ccccc32)cc1,7.33%,
CC1(C)CN(Cc2cccnc2)C(=O)[C@H]1CC(=O)Nc1ccc(Br)cc1,-10.6%,
CN(C)c1nc(N)nc(CSc2nnnn2-c2cccc3ccccc23)n1,,6.51 µM (active)
COc1ccccc1Cc1c(-c2ccc(Cl)cc2)nc2c3ccccc3ccn12,-28%,
CCOC(=O)c1c(-c2cccc(C)c2)csc1NC(=O)c1c(-c2ccccc2)noc1C,,11.6 µM (active)
C[C@@H]1CN([C@H](C)CO)C(=O)CCCn2nncc2CO[C@@H]1CN(C)S(=O)(=O)c1cccc(C#N)c1,-22.1%,
